Assay results reported in publication PMC3218832.

Experiments:
Experiment in all cases: protein binding microarray; high values mean tight binding
Conditions in all cases: dsDNA, one strand shown
[1] = biological target: RELARELA (p65 homodimer) (Homo sapiens, UniProt Q04206 1-307)
[2] = biological target: p50p50 homodimer (Homo sapiens, UniProt P19838 7-356)
[3] = biological target: T1, p52p52 homodimer (Homo sapiens, UniProt Q00653 4-332)
T1 sequence: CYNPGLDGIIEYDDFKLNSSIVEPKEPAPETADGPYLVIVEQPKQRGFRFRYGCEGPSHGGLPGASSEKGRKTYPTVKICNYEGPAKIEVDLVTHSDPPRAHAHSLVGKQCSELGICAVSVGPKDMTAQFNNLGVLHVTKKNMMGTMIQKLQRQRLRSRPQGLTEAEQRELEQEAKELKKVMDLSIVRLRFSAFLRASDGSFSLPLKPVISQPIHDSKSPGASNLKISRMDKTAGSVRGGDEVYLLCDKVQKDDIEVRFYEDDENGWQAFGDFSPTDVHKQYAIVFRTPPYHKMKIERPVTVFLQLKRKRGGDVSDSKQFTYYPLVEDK

[4] = biological target: RELA (p65) subunit of heterodimer;p50 subunit (Homo sapiens;Homo sapiens, UniProt Q04206;P19838 1-307;7-356)
Sequence of RELA (p65) subunit of heterodimer;p50 subunit (Q04206 1-307, chain 1 of 2): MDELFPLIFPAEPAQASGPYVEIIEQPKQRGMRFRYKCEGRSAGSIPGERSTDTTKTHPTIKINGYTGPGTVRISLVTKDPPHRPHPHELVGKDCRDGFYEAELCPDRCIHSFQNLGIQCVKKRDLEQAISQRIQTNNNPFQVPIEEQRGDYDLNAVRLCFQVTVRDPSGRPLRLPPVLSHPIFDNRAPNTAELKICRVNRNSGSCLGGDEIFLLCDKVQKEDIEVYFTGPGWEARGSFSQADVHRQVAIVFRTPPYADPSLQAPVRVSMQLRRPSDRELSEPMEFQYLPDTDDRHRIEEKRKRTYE
Sequence of RELA (p65) subunit of heterodimer;p50 subunit (P19838 7-356, chain 2 of 2): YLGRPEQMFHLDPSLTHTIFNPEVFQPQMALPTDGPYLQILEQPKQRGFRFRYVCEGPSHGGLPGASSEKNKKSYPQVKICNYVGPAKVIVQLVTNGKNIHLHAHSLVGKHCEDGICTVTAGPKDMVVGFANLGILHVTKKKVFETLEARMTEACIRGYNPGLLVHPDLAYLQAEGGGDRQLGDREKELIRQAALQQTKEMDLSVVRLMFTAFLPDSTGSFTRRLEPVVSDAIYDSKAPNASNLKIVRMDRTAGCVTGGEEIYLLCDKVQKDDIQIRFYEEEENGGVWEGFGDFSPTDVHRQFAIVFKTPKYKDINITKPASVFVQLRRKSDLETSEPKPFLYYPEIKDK

[5] = biological target: RELA (p65) subunit of heterodimer;p52 subunit (Homo sapiens;Homo sapiens, UniProt Q04206;Q00653 1-307;4-332)
[6] = biological target: RELB subunit;p50 subunit (Homo sapiens;Homo sapiens, UniProt Q01201;P19838 120-401;7-356)
[7] = biological target: T2, RELB subunit;p52 subunit (Homo sapiens;Homo sapiens, UniProt Q01201;Q00653 120-401;4-332)
T2 sequence 1: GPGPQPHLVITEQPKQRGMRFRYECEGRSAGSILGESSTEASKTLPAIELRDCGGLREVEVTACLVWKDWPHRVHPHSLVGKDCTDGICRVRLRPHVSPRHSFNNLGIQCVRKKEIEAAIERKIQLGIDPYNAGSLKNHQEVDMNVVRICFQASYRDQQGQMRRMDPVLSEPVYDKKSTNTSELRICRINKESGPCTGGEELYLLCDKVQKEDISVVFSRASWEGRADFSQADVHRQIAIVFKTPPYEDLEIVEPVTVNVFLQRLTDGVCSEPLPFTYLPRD
T2 sequence 2: T1 sequence

[8] = biological target: C-Rel subunit;p50 subunit (Homo sapiens;Homo sapiens, UniProt Q04864;P19838 1-285;7-356)
[9] = biological target: T3, C-Rel subunit;p52 subunit (Homo sapiens;Homo sapiens, UniProt Q04864;Q00653 1-285;4-332)
T3 sequence 1: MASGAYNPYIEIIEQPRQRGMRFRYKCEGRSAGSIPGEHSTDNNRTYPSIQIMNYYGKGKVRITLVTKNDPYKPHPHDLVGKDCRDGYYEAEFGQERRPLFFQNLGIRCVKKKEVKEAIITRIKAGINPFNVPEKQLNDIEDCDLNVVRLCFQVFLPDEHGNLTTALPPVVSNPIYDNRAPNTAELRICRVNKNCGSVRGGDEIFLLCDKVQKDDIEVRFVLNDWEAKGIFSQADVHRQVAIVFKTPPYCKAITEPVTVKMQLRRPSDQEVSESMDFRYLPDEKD
T3 sequence 2: T1 sequence

Sequence of p50p50 homodimer (P19838 7-356): as the sequence (P19838 7-356, chain 2 of 2) above
Sequence of RELARELA (p65 homodimer) (Q04206 1-307): as the sequence (Q04206 1-307, chain 1 of 2) above

Row | Sequence | binding signal [1] | binding signal [2] | binding signal [3] | binding signal [4] | binding signal [5] | binding signal [6] | binding signal [7] | binding signal [8] | binding signal [9]
1 | CGGATCTTCCT | 0.45 z-score | -1.67 z-score | -0.691 z-score | -0.69 z-score | -0.836 z-score | -1.21 z-score | -0.889 z-score | -0.859 z-score | -0.666 z-score
2 | GGGGGGCCCCT | 0.434 z-score | 0.995 z-score | 1.67 z-score | 1.67 z-score | 1.86 z-score | 1.23 z-score | 1.45 z-score | 1.22 z-score | 1.71 z-score
3 | CGATTTCCCCT | 1.73 z-score | 1.66 z-score | 2.21 z-score | 2.26 z-score | 1.96 z-score | 2.39 z-score | 2.23 z-score | 1.83 z-score | 1.81 z-score
4 | CAAAGGCTCCT | -0.998 z-score | -1.36 z-score | -0.784 z-score | -1.16 z-score | -1.16 z-score | -1.21 z-score | -1.07 z-score | -1.99 z-score | -1.13 z-score
5 | GAAGTTATCCC | -0.0836 z-score | -0.295 z-score | -0.152 z-score | -0.31 z-score | -0.235 z-score | -0.113 z-score | -0.152 z-score | -0.126 z-score | -0.251 z-score
6 | GAAGGCATCCT | -0.848 z-score | -1.34 z-score | -0.851 z-score | -1.13 z-score | -1.21 z-score | -1.29 z-score | -1.12 z-score | -1.72 z-score | -1.14 z-score
7 | GAGAATTCCCT | 1.81 z-score | 1.39 z-score | 2.1 z-score | 1.68 z-score | 1.6 z-score | 1.65 z-score | 1.74 z-score | 1.43 z-score | 1.33 z-score
8 | AAATTGGCCCC | -0.344 z-score | 0.122 z-score | -0.144 z-score | 0.118 z-score | -0.121 z-score | 0.375 z-score | 0.258 z-score | 0.04 z-score | -0.0339 z-score
9 | GAGTTATCCCT | -0.151 z-score | 0.156 z-score | 0.345 z-score | -0.075 z-score | 0.135 z-score | 0.201 z-score | 0.304 z-score | -0.0693 z-score | -0.00956 z-score
10 | AAGAGCATCCT | -0.702 z-score | -1.75 z-score | -0.753 z-score | -1.09 z-score | -1.17 z-score | -1.16 z-score | -0.978 z-score | -1.52 z-score | -1.15 z-score
11 | AAAGGGTTCCT | -0.817 z-score | -1.23 z-score | -0.468 z-score | -0.866 z-score | -0.749 z-score | -1.03 z-score | -0.714 z-score | -0.957 z-score | -0.558 z-score
12 | GAGAATGTCCT | 0.673 z-score | -1.23 z-score | -0.437 z-score | -0.682 z-score | -0.739 z-score | -1.01 z-score | -0.926 z-score | -0.737 z-score | -0.678 z-score
13 | GAGAGCGCCCT | -0.857 z-score | -1.91 z-score | -0.661 z-score | -0.903 z-score | -1.01 z-score | -1 z-score | -0.95 z-score | -1.31 z-score | -0.822 z-score
14 | CAGTTACCCCC | 0.379 z-score | 1.11 z-score | 0.638 z-score | 0.953 z-score | 0.838 z-score | 1.01 z-score | 1.4 z-score | 1.01 z-score | 0.788 z-score
15 | CGGAGTATCCC | 0.97 z-score | -0.805 z-score | -0.256 z-score | 0.294 z-score | -0.0559 z-score | -0.605 z-score | -0.711 z-score | -0.0452 z-score | -0.0756 z-score
16 | GGAGAACCCCC | 0.892 z-score | 1.01 z-score | 1.75 z-score | 1.88 z-score | 1.77 z-score | 1.42 z-score | 1.59 z-score | 1.21 z-score | 1.74 z-score
17 | GGAGTGGCCCT | -0.154 z-score | -1.1 z-score | -0.562 z-score | -0.155 z-score | -0.329 z-score | -0.631 z-score | -0.334 z-score | -0.305 z-score | -0.0519 z-score
18 | AAATATGTCCT | -0.0065 z-score | -1.09 z-score | -0.534 z-score | -0.78 z-score | -0.678 z-score | -0.828 z-score | -0.738 z-score | -0.967 z-score | -0.696 z-score
19 | AAGTTCACCCC | -0.0981 z-score | 0.184 z-score | 0.0438 z-score | -0.0301 z-score | -0.0961 z-score | 0.292 z-score | 0.317 z-score | 0.451 z-score | 0.174 z-score
20 | CGGGGAATCCC | 3.57 z-score | 1.22 z-score | 3.13 z-score | 2.36 z-score | 2.81 z-score | 2.64 z-score | 2.75 z-score | 2.51 z-score | 3.54 z-score
21 | GAGTTCTCCCC | 0.519 z-score | 1.01 z-score | 0.732 z-score | 1.01 z-score | 1.01 z-score | 1.23 z-score | 1.07 z-score | 1.15 z-score | 0.673 z-score
22 | GGGGTGATCCC | 0.248 z-score | 0.402 z-score | 1.59 z-score | 0.62 z-score | 1.16 z-score | 0.387 z-score | 0.685 z-score | 0.527 z-score | 0.91 z-score
23 | CGAGTTATCCT | -0.476 z-score | -1.24 z-score | -0.637 z-score | -1.02 z-score | -0.873 z-score | -1.13 z-score | -0.889 z-score | -1.27 z-score | -0.871 z-score
24 | CGGTTTACCCC | 0.939 z-score | 0.564 z-score | 0.746 z-score | 0.807 z-score | 1.01 z-score | 0.667 z-score | 1.16 z-score | 1.04 z-score | 1.04 z-score
25 | CAAGAGGTCCC | 1.23 z-score | -0.219 z-score | 0.0202 z-score | -0.152 z-score | -0.417 z-score | 0.271 z-score | 0.113 z-score | -0.21 z-score | -0.201 z-score
26 | AGAGAACTCCT | -0.542 z-score | -1.29 z-score | -0.694 z-score | -0.888 z-score | -1.06 z-score | -1.05 z-score | -0.943 z-score | -1.01 z-score | -0.762 z-score
27 | GAATTTACCCT | 0.959 z-score | 0.984 z-score | 0.839 z-score | 0.86 z-score | 0.817 z-score | 0.602 z-score | 0.504 z-score | 0.6 z-score | 0.479 z-score
28 | CAATAACTCCC | 0.145 z-score | 0.702 z-score | 0.0211 z-score | 0.38 z-score | -0.231 z-score | 0.426 z-score | -0.00688 z-score | 0.223 z-score | -0.12 z-score
29 | CAATACATCCC | -0.0719 z-score | -0.836 z-score | -0.518 z-score | -0.774 z-score | -0.7 z-score | -0.646 z-score | -0.575 z-score | -0.971 z-score | -0.69 z-score
30 | CGGTGCTTCCC | 0.809 z-score | 0.562 z-score | 2.72 z-score | 1.22 z-score | 1.98 z-score | 1.09 z-score | 2.06 z-score | 0.924 z-score | 2.22 z-score
